Measurements from PubChem BioAssay (Tox21).
Values joined by “and” are separate entries in the source; they are usually repeats but may differ in a detail not shown here. Equal entries are not always repeated. Inconclusive results are not listed. Some structures have more than one record in an assay (separate samples or runs), and their calls can disagree. Active and inactive are the calls of the source. The call rests on the fitted dose curve; in most records, active means well fitted curve in the direction sought with a large enough effect in the repeat runs; inconclusive means weak or mixed curves; inactive means no such curve, though single readings can be large; an effect the other way counts as inactive or inconclusive.

Test: A CellTox Green Cytotoxicity Assay to monitor cytotoxicity in HEK293 cells - 16 hour (AID 1224888); further: nearly all actives have a fitted effect of over 35% in size
Details: CellTox Green fluorescence; series mostly up to 76.8 µM; activity change: at the top concentration
In short: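 Each value comes from one timepoint of a single continuous run in which HEK293 cells with CellTox Green were exposed to compound for up to 40 h at 37 C, dye fluorescence rising with cell death.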
On the % scale 0 is the no-effect control and ±100 the full control effect.

SMILES	activity change	Potency
C#CC(C)(CC)OC(=O)c1ccccc1C(=O)O (stereo not drawn)	20.2% [at 35.3 µM, stronger effect = higher value] (inactive)	
O=C(OCc1ccccc1)c1ccc(O)cc1		inactive
NC(N)=NC(=O)Cc1c(Cl)cccc1Cl	-1.89% [at 35.3 µM, stronger effect = higher value] (inactive)	
O=Nc1ccc(Nc2ccccc2)cc1		inactive
CCCCN(CCO)CCCC	-0.131% (inactive)	
C/C=C/c1ccc(OCC)c(O)c1	3.38% (inactive)	
C=C(C)C(=O)O		inactive
COC(c1ccccc1)(c1ccccc1)[C@H](Oc1nc(C)cc(C)n1)C(=O)O	-17.1% [at 35.3 µM, stronger effect = higher value] (inactive)	
Nc1cc(S(=O)(=O)O)cc2cc(S(=O)(=O)O)cc(O)c12		inactive
CCOc1ccc2c(c1)C(C)=CC(C)(C)N2	9.38% (inactive)	
c1ccc2n[nH]nc2c1	-9.56% (inactive)	
CCCNC(C)C(=O)Nc1ccccc1C (stereo not drawn)	-12.6% [at 35.3 µM, stronger effect = higher value] (inactive)	

Test: qHTS RealTime-Glo MT Cell Viability Assay in HepG2 cells - 0 hour (AID 1224889); further: nearly all actives have a fitted effect of over 50% in size; further: potency means the concentration at half of the fitted maximal effect
Details: RealTime-Glo luminescence; series mostly up to 76.8 µM; activity change, negative = cytotoxicity: at the top concentration
In short: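 Compound treatment began 5 h after plating HepG2 cells (600/well) with NanoLuc luciferase and prosubstrate. Plates stayed at 37 C for 40 h; luminescence was captured at six time points, 0 h through 40 h.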

SMILES	Potency	activity change, negative = cytotoxicity
Cc1cc(Cc2cc(C)cc(C(C)(C)C)c2O)c(O)c(C(C)(C)C)c1	inactive	
CCn1cc(C(=O)O)c(=O)c2cc(F)c(N3CCNC(C)C3)c(F)c21 (stereo not drawn)		-1.57% [at 35.3 µM] (inactive)
Nc1cc(Cl)c(-c2cc(Cl)c(N)cc2Cl)cc1Cl	inactive	
CCC(=O)/C=C/C1C(C)=CCCC1(C)C (stereo not drawn)	inactive	
NC12CC3CC(CC(C3)C1)C2		1.46% [at 35.3 µM] (inactive)
CC(C)CCOC(=O)c1ccc(N(C)C)cc1		-3.5% [at 35.3 µM] (inactive)
CC(C)C(=O)c1c(C(C)C)nn2ccccc12		3.28% [at 35.3 µM] (inactive)
CC(=O)Nc1ccc(C(=O)CCl)cc1	inactive	
Cc1scc2c1N(C(=O)CN1CCN(C)CC1)c1ccccc1NC2=O		3.37% [at 35.3 µM] (inactive)
COC(=O)/C=C/c1ccccc1	inactive	
CCc1cc(C(C)(C)C)c(O)c(C(C)(C)C)c1	inactive	
COC(=O)c1cccc(C(=O)OC)c1	inactive	
O=C1OC2(c3ccc(O)cc3Oc3cc(O)ccc32)c2ccccc21	inactive	
CC1=C(C=O)C(C)(C)CC=C1		9.43% (inactive)
Nc1ccc2cc3ccccc3cc2c1	inactive	
Cc1cc(C2(c3cc(C)c(O)cc3C)OS(=O)(=O)c3ccccc32)c(C)cc1O	19.5 µM (active) and 15.5 µM (active)	
CCN(CC)C(=S)SSC(=S)N(CC)CC	inactive	
CC(=O)N[C@@H](CS)C(=O)O	inactive	
c1ccc2cc3c(ccc4ccccc43)cc2c1	inactive	

SMILES	Potency	activity change, negative = cytotoxicity
COc1ccc(CCN2CCC(Nc3nc4ccccc4n3Cc3ccc(F)cc3)CC2)cc1	inactive	
c1ccc2c(c1)CCCC2C1=NCCN1 (stereo not drawn)		-0.127% [at 35.3 µM] (inactive)
CCn1c2ccccc2c2cc(N)ccc21	inactive	
CC1COC(=O)O1 (stereo not drawn)	inactive	
Cc1cccc([N+](=O)[O-])c1C(=O)O		-0.0959% (inactive)
CO[Si](OC)(OC)c1ccccc1		-6.95% (inactive)
CCC(C)(Oc1ccc(C2(c3ccc(OC(C)(CC)C(=O)O)cc3)CCCCC2)cc1)C(=O)O (stereo not drawn)		-1.38% [at 35.3 µM] (inactive)
C#CC(C)(CC)OC(=O)c1ccccc1C(=O)O (stereo not drawn)		5.31% [at 35.3 µM] (inactive)
O=C(OCc1ccccc1)c1ccc(O)cc1	inactive	
NC(N)=NC(=O)Cc1c(Cl)cccc1Cl		3.25% [at 35.3 µM] (inactive)
O=Nc1ccc(Nc2ccccc2)cc1	19.6 µM (active)	
CCCCN(CCO)CCCC		10% (inactive)
C/C=C/c1ccc(OCC)c(O)c1	inactive	
C=C(C)C(=O)O	inactive	
COC(c1ccccc1)(c1ccccc1)[C@H](Oc1nc(C)cc(C)n1)C(=O)O		-6.02% [at 35.3 µM] (inactive)
Nc1cc(S(=O)(=O)O)cc2cc(S(=O)(=O)O)cc(O)c12	inactive	
CCOc1ccc2c(c1)C(C)=CC(C)(C)N2		1.94% (inactive)
c1ccc2n[nH]nc2c1	inactive	
CCCNC(C)C(=O)Nc1ccccc1C (stereo not drawn)		8.86% [at 35.3 µM] (inactive)

Test: A CellTox Green Cytotoxicity Assay to monitor cytotoxicity in HepG2 cells - 8 hour (AID 1224890); further: nearly all actives have a fitted effect of over 45% in size; further: potency means the concentration at half of the fitted maximal effect
Details: CellTox Green fluorescence; series mostly up to 76.8 µM; cytotoxicity increase: at the top concentration
In short: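 Continuous culture of HepG2 cells with a membrane-impermeant DNA dye; rising fluorescence marks dead cells. Compound exposure lasted up to 40 h at 37 C, with reads every 8 h from 0 h.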

SMILES	Potency	cytotoxicity increase
Cc1cc(Cc2cc(C)cc(C(C)(C)C)c2O)c(O)c(C(C)(C)C)c1	43.9 µM (active) and 34.7 µM (active)	
CCn1cc(C(=O)O)c(=O)c2cc(F)c(N3CCNC(C)C3)c(F)c21 (stereo not drawn)		2.49% [at 35.3 µM] (inactive)
Nc1cc(Cl)c(-c2cc(Cl)c(N)cc2Cl)cc1Cl		-0.501% (inactive)
CCC(=O)/C=C/C1C(C)=CCCC1(C)C (stereo not drawn)	inactive	
NC12CC3CC(CC(C3)C1)C2		-4.06% [at 35.3 µM] (inactive)
CC(C)CCOC(=O)c1ccc(N(C)C)cc1		3% [at 35.3 µM] (inactive)
CC(C)C(=O)c1c(C(C)C)nn2ccccc12		-16% [at 35.3 µM] (inactive)
CC(=O)Nc1ccc(C(=O)CCl)cc1	inactive	
Cc1scc2c1N(C(=O)CN1CCN(C)CC1)c1ccccc1NC2=O		-2.43% [at 35.3 µM] (inactive)
COC(=O)/C=C/c1ccccc1	inactive	
CCc1cc(C(C)(C)C)c(O)c(C(C)(C)C)c1	inactive	
COC(=O)c1cccc(C(=O)OC)c1	inactive and 43.6 µM (active)	
O=C1OC2(c3ccc(O)cc3Oc3cc(O)ccc32)c2ccccc21	692 nM (active) and 301 nM (active)	
CC1=C(C=O)C(C)(C)CC=C1		-14% (inactive)
Nc1ccc2cc3ccccc3cc2c1	inactive	
Cc1cc(C2(c3cc(C)c(O)cc3C)OS(=O)(=O)c3ccccc32)c(C)cc1O	inactive	
CCN(CC)C(=S)SSC(=S)N(CC)CC	56.2 µM (active) and inactive	
CC(=O)N[C@@H](CS)C(=O)O	inactive	
c1ccc2cc3c(ccc4ccccc43)cc2c1	inactive	

SMILES	Potency	cytotoxicity increase
COc1ccc(CCN2CCC(Nc3nc4ccccc4n3Cc3ccc(F)cc3)CC2)cc1	39.8 µM (active) and 23.9 µM (active)	
c1ccc2c(c1)CCCC2C1=NCCN1 (stereo not drawn)		-6.03% [at 35.3 µM] (inactive)
CCn1c2ccccc2c2cc(N)ccc21	inactive	
CC1COC(=O)O1 (stereo not drawn)	inactive and 43.6 µM (active)	
Cc1cccc([N+](=O)[O-])c1C(=O)O		-0.73% (inactive)
CO[Si](OC)(OC)c1ccccc1		-7.23% (inactive)
CCC(C)(Oc1ccc(C2(c3ccc(OC(C)(CC)C(=O)O)cc3)CCCCC2)cc1)C(=O)O (stereo not drawn)		0.322% [at 35.3 µM] (inactive)
C#CC(C)(CC)OC(=O)c1ccccc1C(=O)O (stereo not drawn)		2.34% [at 35.3 µM] (inactive)
O=C(OCc1ccccc1)c1ccc(O)cc1	inactive	
NC(N)=NC(=O)Cc1c(Cl)cccc1Cl		0.0044% [at 35.3 µM] (inactive)
O=Nc1ccc(Nc2ccccc2)cc1	inactive	
CCCCN(CCO)CCCC		-5.04% (inactive)
C/C=C/c1ccc(OCC)c(O)c1	inactive	
C=C(C)C(=O)O	inactive	
COC(c1ccccc1)(c1ccccc1)[C@H](Oc1nc(C)cc(C)n1)C(=O)O		-20.9% [at 35.3 µM] (inactive)
Nc1cc(S(=O)(=O)O)cc2cc(S(=O)(=O)O)cc(O)c12	inactive	
CCOc1ccc2c(c1)C(C)=CC(C)(C)N2	inactive	
c1ccc2n[nH]nc2c1	inactive	
CCCNC(C)C(=O)Nc1ccccc1C (stereo not drawn)		0.0894% [at 35.3 µM] (inactive)
